Experimental data published in PubChem BioAssay AID1159580 (chemical genetic matrix, 2015).
Among all 5,500 compounds or so, about 2,000 (36%) were called active. About 18% were inconclusive and are not listed. Rule as the data show it: active = normalized growth mostly below about 0.91 (no sharp cut-off); inconclusive = no clear call, values can overlap the other calls; inactive = mostly above about 0.92. Some of the results follow.

Test: chemical genetic growth profiling, strain panel (AID 1159580);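 also: tested at 20 µM; growth read once vehicle control cultures reached saturation at 30 °C; 1 = growth at the plate median or of vehicle wells; lower values mean less growth of the strain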
Conditions: S. cerevisiae deletion strains, growth OD

Measured: normalized growth

C=CCCCCCCCCCCCC(O)CC(O)CO (centres undefined)
inactive: locus YAL013W, strain DEP1, stronger effect = lower value 0.952 | locus YAL021C, strain ccr4, stronger effect = lower value 0.987 | locus YAL026C, strain drs2, stronger effect = lower value 1.01 | locus YAL030W, strain snc1, stronger effect = lower value 1 | locus YBL061C, strain skt5, stronger effect = lower value 1 | locus YBR009C, strain hhf1, stronger effect = lower value 1 | locus YBR023C, strain chs3, stronger effect = lower value 1 | locus YBR171W, strain sec66, stronger effect = lower value 0.986 | locus YBR229C, strain ROT2, stronger effect = lower value 0.974 | locus YBR231C, strain swc5, stronger effect = lower value 0.997 | locus YBR279W, strain paf1, stronger effect = lower value 0.981 | locus YCL011C, strain gbp2, stronger effect = lower value 0.992 | locus YCL016C, strain dcc1, stronger effect = lower value 0.987 | locus YCL029C, strain bik1, stronger effect = lower value 0.968 | locus YCL061C, strain MRC1, stronger effect = lower value 0.985 | locus YCL069W, strain vba3, stronger effect = lower value 0.991 | locus YCR088W, strain abp1, stronger effect = lower value 0.99 | locus YDL005C, strain med2, stronger effect = lower value 0.987 | locus YDL040C, strain nat1, stronger effect = lower value 0.998 | locus YDL074C, strain BRE1, stronger effect = lower value 0.82 | locus YDL101C, strain DUN1, stronger effect = lower value 0.949 | locus YDL134C, strain PPH21, stronger effect = lower value 0.951 | locus YDL185W, strain tfp1, stronger effect = lower value 0.989 | locus YDL192W, strain arf1, stronger effect = lower value 0.921 | locus YDR001C, strain nth1, stronger effect = lower value 0.987 | locus YDR069C, strain doa4, stronger effect = lower value 1.01 | locus YDR137W, strain rgp1, stronger effect = lower value 1.01 | locus YDR150W, strain NUM1, stronger effect = lower value 0.992 | locus YDR159W, strain sac3, stronger effect = lower value 0.99 | locus YDR162C, strain NBP2, stronger effect = lower value 0.948 | locus YDR195W, strain ref2 1.01 | locus YDR297W, strain sur2, stronger effect = lower value 0.996 | locus YDR334W, strain swr1, stronger effect = lower value 1 | locus YDR335W, strain msn5, stronger effect = lower value 0.998 | locus YDR388W, stronger effect = lower value 0.98 | locus YDR392W, strain spt3, stronger effect = lower value 0.918 | locus YEL003W, strain gim4, stronger effect = lower value 0.993 | locus YEL037C, strain rad23, stronger effect = lower value 1.01 | locus YEL061C, strain CIN8 (second series), stronger effect = lower value 0.994 | locus YEL061C, strain CIN8, stronger effect = lower value 0.962 | locus YER015W, strain faa2, stronger effect = lower value 0.99 | locus YER016W, strain bim1, stronger effect = lower value 0.997 | locus YER110C, stronger effect = lower value 0.969 | locus YER111C, strain swi4, stronger effect = lower value 0.991 | locus YER155C, strain BEM2 (second series), stronger effect = lower value 0.986 | locus YER155C, strain BEM2, stronger effect = lower value 0.97 | locus YFR010W, strain ubp6, stronger effect = lower value 1 | locus YGL078C, strain dbp3, stronger effect = lower value 0.967 | locus YGL167C, strain pmr1, stronger effect = lower value 0.998 | locus YGL173C, strain kem1, stronger effect = lower value 0.996 | locus YGL227W, strain vid30, stronger effect = lower value 0.981 | locus YGL240W, strain doc1, stronger effect = lower value 0.993 | locus YGL248W, strain PDE1, stronger effect = lower value 0.927 | locus YGL253W, strain hxk2, stronger effect = lower value 1 | locus YGR229C, strain SMI1, stronger effect = lower value 0.947 | locus YGR252W, strain gcn5, stronger effect = lower value 0.785 | locus YHR013C, strain ard1, stronger effect = lower value 0.966 | locus YHR027C, strain rpn1, stronger effect = lower value 0.995 | locus YHR030C, strain SLT2, stronger effect = lower value 0.974 | locus YHR094C, strain hxt1, stronger effect = lower value 0.985 | locus YHR142W, strain chs7, stronger effect = lower value 1.01 | locus YHR200W, strain rpn10, stronger effect = lower value 0.961 | locus YIL073C, strain SPO22, stronger effect = lower value 0.992 | locus YIL125W, strain kgd1, stronger effect = lower value 0.977 | locus YIR030C, strain dcg1, stronger effect = lower value 0.942 | locus YJL092W, strain hpr5, stronger effect = lower value 0.992 | locus YJL095W, strain BCK1 (second series), stronger effect = lower value 0.99 | locus YJL095W, strain BCK1, stronger effect = lower value 0.937 | locus YJL115W, strain asf1, stronger effect = lower value 0.993 | locus YJL129C, strain trk1, stronger effect = lower value 0.985 | locus YJL134W, strain LCB3, stronger effect = lower value 0.995 | locus YJL154C, strain vps35, stronger effect = lower value 0.987 | locus YJL164C, strain tpk1, stronger effect = lower value 0.997 | locus YJL166W, strain qcr8, stronger effect = lower value 0.99 | locus YJL168C, strain set2, stronger effect = lower value 0.974 | locus YJL187C, strain SWE1 (second series), stronger effect = lower value 0.913 | locus YJL187C, strain SWE1, stronger effect = lower value 0.996
active: locus YBR021W, strain FUR4, stronger effect = lower value 0.751 | locus YDL035C, strain GPR1, stronger effect = lower value 0.822 | locus YDR101C, strain arx1, stronger effect = lower value 0.899 | locus YDR318W, strain mcm21, stronger effect = lower value 0.872 | locus YDR502C, strain sam2, stronger effect = lower value 0.912 | locus YER167W, strain BCK2, stronger effect = lower value 0.872 | locus YGL086W, strain mad1, stronger effect = lower value 0.875 | locus YGR078C, strain PAC10, stronger effect = lower value 0.832 | locus YGR135W, strain pre9, stronger effect = lower value 0.887 | locus YHR079C, strain IRE1 (second series), stronger effect = lower value 0.883 | locus YHR129C, strain ARP1, stronger effect = lower value 0.903 | locus YIL066C, strain RNR3, stronger effect = lower value 0.784
